Measurements taken from the supplement of paper PMC10849652.
The full data set covers some 7,900 targets. This sample favours those with a hit. About 0.6% of all pairs of compound and target were hits.

What was measured:
Test in all cases: log2 fold change, soluble protein after heating vs DMSO (PISA); higher = thermal stabilisation; K562 cells, 10 uM, 30 min; active = over 0.2 and 3.5 SD of the protein, either way, in both replicates (recomputed)
[1] = compound: CS(=O)(=O)c1ccc(-c2cnc(N)c(C(=O)Nc3ccccc3)n2)cc1
Summary of the method: (§1)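 Thermal stability values are relative to control samples and come from duplicates. They are expressed as log2 fold changes. For measurement, K562 cells (2×10^6 cells/mL) received 10 μM compound for 30 min, and aliquots were heated for 3 min over 48°C-58°C, pooled, and extracted at 4°C in PBS with 0.5% NP-40. Soluble protein, the supernatant after 21,000xg for 90 min, was quantified by TMTpro 16plex LC-MS/MS with equalised channel sums.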

[2] = compound: C[C@@H](Oc1cc(-c2cnn(C3CCNCC3)c2)cnc1N)c1c(Cl)ccc(F)c1Cl [crizotinib]
Summary of the method: as §1

[3] = compound: C[C@@H]1COCCN1C2=NC(=NC(=C2)C3(CC3)S(=O)(=O)C)C4=C5C=CNC5=CC=C4
Summary of the method: as §1

[4] = compound: C[C@H](C1=CC=C(C=C1)C(=O)NC2=C3C=CNC3=NC=C2)N
Summary of the method: as §1

[5] = compound: C[C@H](Nc1ncnc2nc[nH]c12)c1cc2cccc(Cl)c2c(=O)n1-c1ccccc1 [duvelisib]
Summary of the method: as §1

[6] = compound: Cc1cc(Nc2cc(CN3CCOCC3)c3nc(C)c(Cc4ccc(Cl)cc4F)n3n2)n[nH]1 [gandotinib]
Summary of the method: as §1

[7] = compound: Cc1cc(Nc2cc(N3CCN(C)CC3)nc(Sc3ccc(NC(=O)C4CC4)cc3)n2)n[nH]1 [tozasertib]
Summary of the method: as §1

[8] = compound: Cc1cc(SCc2sc(-c3ccc(C(F)(F)F)cc3)nc2C)ccc1OCC(=O)O
Summary of the method: as §1

[9] = compound: Cc1ccc(-n2nc(C(C)(C)C)cc2NC(=O)Nc2ccc(OCCN3CCOCC3)c3ccccc23)cc1 [doramapimod]
Summary of the method: as §1

[10] = compound: Cc1ccc(C(=O)N(CCCN)[C@@H](c2nc3cc(Cl)ccc3c(=O)n2Cc2ccccc2)C(C)C)cc1 [ispinesib]
Summary of the method: as §1

[11] = compound: Cc1ccc(NC(=O)c2ccc(CN3CC[C@H](N(C)C)C3)c(C(F)(F)F)c2)cc1Nc1nccc(-c2cncnc2)n1 [bafetinib]
Summary of the method: as §1

[12] = compound: Cc1cccc(CC(=O)N2CCc3c2ccc(-c2cn(C)c4ncnc(N)c24)c3F)n1
Summary of the method: as §1

[13] = compound: Cc1cn(-c2cc(NC(=O)c3ccc(C)c(Nc4nccc(-c5cccnc5)n4)c3)cc(C(F)(F)F)c2)cn1 [nilotinib]
Summary of the method: as §1

[14] = compound: Cc1nc(Nc2n[nH]c3c2CN(C(=O)N[C@H](CN(C)C)c2ccccc2)C3(C)C)c2sccc2n1
Summary of the method: as §1

[15] = compound: Cc1nc(Nc2ncc(C(=O)Nc3c(C)cccc3Cl)s2)cc(N2CCN(CCO)CC2)n1 [dasatinib]
Summary of the method: as §1

[16] = compound: Cc1ncc(-c2ccnc(Nc3ccc(S(C)(=O)=O)cc3)n2)n1C(C)C
Summary of the method: as §1

[17] = compound: Cn1cc(-c2ccc3c(c2)CCN3C(=O)Cc2cccc(C(F)(F)F)c2)c2c(N)ncnc21
Summary of the method: as §1

[18] = compound: Cn1cc(-c2ccc3nnc(C(F)(F)c4ccc5ncccc5c4)n3n2)cn1
Summary of the method: as §1

[19] = compound: Cn1cncc1[C@@](N)(c1ccc(Cl)cc1)c1ccc2c(c1)c(-c1cccc(Cl)c1)cc(=O)n2C [tipifarnib]
Summary of the method: as §1

[20] = compound: FC(F)(F)c1ccc(/C=C/c2nc(COc3ccc(CCCCn4ccnn4)cc3)co2)cc1 [mubritinib]
Summary of the method: as §1

Measured: log2 fold change

KHDRBS1 (UniProt Q07666)
Chain of UniProt Q07666 (Q07666 whole entry, looked up): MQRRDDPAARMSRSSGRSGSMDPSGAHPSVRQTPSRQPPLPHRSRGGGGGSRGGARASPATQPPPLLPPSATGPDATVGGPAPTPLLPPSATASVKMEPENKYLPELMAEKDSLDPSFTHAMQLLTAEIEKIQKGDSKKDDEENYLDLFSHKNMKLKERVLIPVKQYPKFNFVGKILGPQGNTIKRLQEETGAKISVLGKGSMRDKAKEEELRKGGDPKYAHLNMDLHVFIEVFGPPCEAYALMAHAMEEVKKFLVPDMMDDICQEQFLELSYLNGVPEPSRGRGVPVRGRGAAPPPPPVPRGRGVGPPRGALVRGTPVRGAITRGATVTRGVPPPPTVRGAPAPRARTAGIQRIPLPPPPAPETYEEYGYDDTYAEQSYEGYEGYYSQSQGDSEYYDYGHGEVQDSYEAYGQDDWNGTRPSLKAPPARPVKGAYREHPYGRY
inactive: [1] -0.091 | [2] -0.02 | [3] -0.06 | [4] -0.019 | [5] -0.017 | [6] 0.07 | [7] -0.015 | [8] 0.038 | [9] -0.027 | [10] 0.011 | [11] 0.041 | [12] 0.007 | [13] 0.035 | [14] 0.02 | [15] 0.012 | [16] 0.07 | [17] 0.025 | [18] -0.024 | [19] 0.017 | [20] 0.021

MAP2K1 (UniProt Q02750)
Chain of UniProt Q02750 (Q02750 whole entry, looked up): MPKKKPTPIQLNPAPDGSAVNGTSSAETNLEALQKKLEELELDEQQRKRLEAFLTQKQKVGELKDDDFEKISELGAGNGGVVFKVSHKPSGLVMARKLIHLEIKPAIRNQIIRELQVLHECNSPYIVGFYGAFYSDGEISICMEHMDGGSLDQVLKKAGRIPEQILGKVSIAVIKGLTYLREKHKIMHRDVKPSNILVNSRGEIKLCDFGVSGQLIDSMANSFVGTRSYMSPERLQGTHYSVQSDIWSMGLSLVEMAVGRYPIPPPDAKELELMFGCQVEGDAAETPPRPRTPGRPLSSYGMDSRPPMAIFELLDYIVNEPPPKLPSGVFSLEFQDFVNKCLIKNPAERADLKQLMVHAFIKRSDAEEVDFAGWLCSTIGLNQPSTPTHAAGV
inactive: [1] 0.055 | [2] -0.019 | [3] 0.088 | [4] -0.092 | [5] 0.059 | [6] 0.005 | [7] -0.009 | [8] -0.038 | [9] -0.05 | [10] -0.009 | [11] -0.026 | [12] -0.039 | [13] -0.015 | [14] -0.052 | [15] -0.063 | [16] 0.008 | [17] 0.023 | [18] 0.021 | [19] -0.024 | [20] 0.015

KPNA1 (UniProt P52294)
Chain of UniProt P52294 (P52294 whole entry, looked up): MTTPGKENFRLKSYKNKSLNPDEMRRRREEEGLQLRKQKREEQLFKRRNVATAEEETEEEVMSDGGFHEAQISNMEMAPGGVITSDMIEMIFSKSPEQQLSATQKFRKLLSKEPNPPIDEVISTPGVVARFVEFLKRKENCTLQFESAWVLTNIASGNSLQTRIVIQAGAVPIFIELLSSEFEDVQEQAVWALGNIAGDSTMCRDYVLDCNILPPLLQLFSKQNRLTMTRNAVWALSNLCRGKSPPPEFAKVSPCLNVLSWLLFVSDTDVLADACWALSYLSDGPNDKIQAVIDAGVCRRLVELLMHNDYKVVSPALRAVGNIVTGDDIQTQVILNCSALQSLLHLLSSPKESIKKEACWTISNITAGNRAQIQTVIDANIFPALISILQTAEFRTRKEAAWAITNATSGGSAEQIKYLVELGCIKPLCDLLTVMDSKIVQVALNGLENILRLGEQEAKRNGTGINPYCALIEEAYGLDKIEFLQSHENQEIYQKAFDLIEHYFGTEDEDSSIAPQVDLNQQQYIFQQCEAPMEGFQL
inactive: [1] -0.021 | [2] -0.169 | [3] -0.029 | [4] 0.084 | [5] 0.047 | [6] 0.01 | [7] 0.075 | [8] -0.008 | [9] 0.062 | [10] -0.012 | [11] 0 | [12] -0.02 | [13] -0.103 | [14] -0.074 | [15] 0.003 | [16] 0.047 | [17] -0.089 | [18] -0.008 | [19] -0.088 | [20] -0.06

MDN1 (UniProt Q9NU22)
inactive: [1] -0.072 | [2] -0.135 | [3] 0.094 | [4] 0.002 | [5] 0.024 | [6] -0.156 | [7] -0.052 | [8] 0.063 | [9] -0.005 | [10] -0.117 | [11] -0.094 | [12] 0 | [13] -0.15 | [14] -0.195 | [15] -0.245 | [16] -0.089 | [17] 0.02 | [18] 0.011 | [19] -0.052 | [20] -0.089

INPP1 (UniProt P49441)
Chain of UniProt P49441 (P49441 whole entry, looked up): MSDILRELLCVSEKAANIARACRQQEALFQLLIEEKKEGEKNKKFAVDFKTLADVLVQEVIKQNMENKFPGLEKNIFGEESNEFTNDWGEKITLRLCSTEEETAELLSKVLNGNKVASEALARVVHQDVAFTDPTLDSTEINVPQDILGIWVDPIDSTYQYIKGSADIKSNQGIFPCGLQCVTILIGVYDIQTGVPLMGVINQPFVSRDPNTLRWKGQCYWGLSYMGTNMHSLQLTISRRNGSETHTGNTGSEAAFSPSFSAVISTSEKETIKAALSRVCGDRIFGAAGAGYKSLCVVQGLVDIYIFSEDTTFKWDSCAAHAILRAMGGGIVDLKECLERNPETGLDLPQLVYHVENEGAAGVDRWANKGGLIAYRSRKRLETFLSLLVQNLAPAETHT
inactive: [1] 0.041 | [2] -0.016 | [3] -0.012 | [4] -0.028 | [5] 0.011 | [6] -0.084 | [7] 0.018 | [8] -0.043 | [9] -0.018 | [10] 0.052 | [11] 0.003 | [12] 0.094 | [13] -0.001 | [14] 0.067 | [15] 0.027 | [16] 0.053 | [17] 0.037 | [18] 0.027 | [19] -0.135 | [20] 0.15

LARP4B (UniProt Q92615)
Chain of UniProt Q92615 (Q92615 whole entry, looked up): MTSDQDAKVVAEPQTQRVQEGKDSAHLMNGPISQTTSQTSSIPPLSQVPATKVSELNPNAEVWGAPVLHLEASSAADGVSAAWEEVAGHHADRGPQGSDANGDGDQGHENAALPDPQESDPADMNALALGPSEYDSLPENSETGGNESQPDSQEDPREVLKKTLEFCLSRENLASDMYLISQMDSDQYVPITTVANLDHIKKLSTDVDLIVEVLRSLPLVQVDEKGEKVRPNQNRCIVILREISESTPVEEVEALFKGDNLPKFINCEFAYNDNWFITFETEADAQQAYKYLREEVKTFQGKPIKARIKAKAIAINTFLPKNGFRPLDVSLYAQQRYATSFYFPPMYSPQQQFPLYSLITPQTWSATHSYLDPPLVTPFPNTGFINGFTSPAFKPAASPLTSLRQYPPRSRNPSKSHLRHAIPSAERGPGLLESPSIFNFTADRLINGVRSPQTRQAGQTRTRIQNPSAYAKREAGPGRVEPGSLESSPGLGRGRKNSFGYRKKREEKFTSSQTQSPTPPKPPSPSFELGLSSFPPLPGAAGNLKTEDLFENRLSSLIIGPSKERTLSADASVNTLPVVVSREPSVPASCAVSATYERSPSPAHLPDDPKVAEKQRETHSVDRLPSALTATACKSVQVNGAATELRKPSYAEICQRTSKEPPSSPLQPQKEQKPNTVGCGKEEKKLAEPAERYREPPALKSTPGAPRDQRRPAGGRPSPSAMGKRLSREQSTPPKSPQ
inactive: [1] -0.066 | [2] -0.1 | [3] -0.121 | [4] 0.104 | [5] -0.029 | [6] -0.029 | [7] 0.037 | [8] 0.065 | [9] 0.048 | [10] -0.132 | [11] 0.022 | [12] -0.025 | [13] -0.055 | [14] -0.192 | [15] -0.072 | [16] -0.092 | [17] -0.052 | [18] -0.031 | [19] -0.008 | [20] -0.038

IPO9 (UniProt Q96P70)
Chain of UniProt Q96P70 (Q96P70 whole entry, looked up): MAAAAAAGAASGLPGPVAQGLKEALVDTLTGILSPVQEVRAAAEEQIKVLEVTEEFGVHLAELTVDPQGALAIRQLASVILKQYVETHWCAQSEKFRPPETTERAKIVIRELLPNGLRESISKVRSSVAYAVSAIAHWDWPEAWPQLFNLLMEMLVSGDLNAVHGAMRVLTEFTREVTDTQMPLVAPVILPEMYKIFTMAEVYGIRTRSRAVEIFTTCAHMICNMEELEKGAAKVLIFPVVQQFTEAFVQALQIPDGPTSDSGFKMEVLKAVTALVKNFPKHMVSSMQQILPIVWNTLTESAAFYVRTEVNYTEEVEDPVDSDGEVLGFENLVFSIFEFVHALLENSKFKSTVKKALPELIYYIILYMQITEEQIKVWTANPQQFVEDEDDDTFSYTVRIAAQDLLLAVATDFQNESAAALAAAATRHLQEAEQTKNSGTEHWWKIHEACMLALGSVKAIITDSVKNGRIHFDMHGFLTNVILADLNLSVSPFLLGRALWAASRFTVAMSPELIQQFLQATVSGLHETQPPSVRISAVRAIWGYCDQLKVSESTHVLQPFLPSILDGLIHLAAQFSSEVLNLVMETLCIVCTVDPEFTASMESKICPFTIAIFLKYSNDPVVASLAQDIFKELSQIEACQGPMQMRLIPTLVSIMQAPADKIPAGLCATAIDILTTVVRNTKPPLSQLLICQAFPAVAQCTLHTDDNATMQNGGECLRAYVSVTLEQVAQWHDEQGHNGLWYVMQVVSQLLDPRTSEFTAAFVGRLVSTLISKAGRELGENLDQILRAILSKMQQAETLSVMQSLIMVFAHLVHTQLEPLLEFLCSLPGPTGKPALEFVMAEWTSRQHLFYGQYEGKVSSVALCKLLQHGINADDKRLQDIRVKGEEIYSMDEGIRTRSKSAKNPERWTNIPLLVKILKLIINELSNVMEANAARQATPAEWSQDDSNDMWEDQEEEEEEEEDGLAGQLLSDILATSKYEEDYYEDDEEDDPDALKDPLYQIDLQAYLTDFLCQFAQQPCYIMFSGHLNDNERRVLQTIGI
inactive: [1] -0.04 | [2] -0.031 | [3] 0.051 | [4] -0.042 | [5] 0.007 | [6] -0.146 | [7] 0.143 | [8] 0.041 | [9] 0.008 | [10] 0.062 | [11] 0.019 | [12] 0.031 | [13] -0.016 | [14] -0.06 | [15] 0.04 | [16] 0.011 | [17] -0.069 | [18] -0.06 | [19] -0.084 | [20] -0.005

LYN (UniProt P07948)
Chain of UniProt P07948 (P07948 whole entry, looked up): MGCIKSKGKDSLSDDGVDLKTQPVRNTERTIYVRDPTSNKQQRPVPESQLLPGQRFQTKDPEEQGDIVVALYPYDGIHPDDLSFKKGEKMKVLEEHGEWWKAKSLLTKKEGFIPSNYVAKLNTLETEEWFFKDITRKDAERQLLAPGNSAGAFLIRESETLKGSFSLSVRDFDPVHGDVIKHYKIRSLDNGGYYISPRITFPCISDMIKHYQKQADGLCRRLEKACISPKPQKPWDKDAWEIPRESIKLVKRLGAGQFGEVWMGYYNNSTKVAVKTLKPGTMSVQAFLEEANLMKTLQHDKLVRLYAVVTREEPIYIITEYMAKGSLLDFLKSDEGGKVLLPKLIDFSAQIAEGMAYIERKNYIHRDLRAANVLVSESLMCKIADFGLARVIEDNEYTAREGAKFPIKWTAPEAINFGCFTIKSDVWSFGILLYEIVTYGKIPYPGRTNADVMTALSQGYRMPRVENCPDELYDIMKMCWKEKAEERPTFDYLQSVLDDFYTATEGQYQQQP
inactive: [1] -0.023 | [2] -0.142 | [3] -0.101 | [4] -0.01 | [5] 0.118 | [6] -0.015 | [7] -0.085 | [8] 0.132 | [9] 0.065 | [10] -0.094 | [11] 0.26 | [12] 0.008 | [13] 0.062 | [16] -0.043 | [17] -0.06 | [18] 0.034 | [19] -0.005 | [20] -0.003
active: [14] -0.414 | [15] -0.419
